High-throughput results as filed in PubChem.
KB-V1 cytotox = KB-V1 MDR subline cytotoxicity; KB-V1 MDR cells viability, CellTiter-Glo, 72 h; Potency, µM (doses to about 46.1 µM), hits mostly cytotoxic; 400,000 tested, 3.4% active; AID 1347076; also: nearly all actives have a fitted effect of over 60% in size
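KB-V1 cells (P-gp-expressing MDR subline of KB-3-1) in phenol-red-free DMEM with 10% FBS were exposed to library compounds over a concentration series for 72 h at 37 degrees C. Viability read by CellTiter-Glo luminescence; concentration-effect curves fitted after normalization.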
HT1080 IDH1KD tx = HT-1080 IDH1 knockdown cell toxicity (counter line). HT-1080 IDH1 knockdown viability, ATP luminescence, 48 h. Potency, µM (titrated, usually from 46.1 µM), usual class: cytotoxic. 360,000 tested, 2% active. AID 686971
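CellTiter-Glo luminescence after 48 h compound exposure at 37 degrees C of IDH1-knockdown HT-1080 cells in 5% FBS RPMI. %Activity scaled between DMSO wells and cell-free media wells, with curves fitted and assigned curve classes.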
DT40 TDP1 CPT = growth inhibition of DT40 Tdp1-/-;hTDP1 cells with camptothecin (screen for TDP1 inhibitors); chicken DT40 Tdp1-/-;hTDP1 cells + 20 nM CPT, ATP luminescence, 48 h; Potency, µM (titrated, usually from 46.2 µM), most hits filed as inhibitors; 420,000 tested, 12% active; also: nearly all actives have a fitted effect of over 55% in size
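Chicken DT40 Tdp1-/- cells complemented with human TDP1, 400 cells/well, exposed to compounds plus 20 nM camptothecin for at least 48 h at 37 C; viability read as ATP content by CellTiter-Glo luminescence.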
DT40 TDP1 no CPT = qHTS for Inhibitors of human tyrosyl-DNA phosphodiesterase 1 (TDP1): qHTS in cells in absence of CPT; DT40 Tdp1-/- hTDP1 cells, no CPT, ATP luminescence, 48 h; Potency, µM (doses to about 46.2 µM), actives largely listed as inhibitors; 420,000 tested, 15% active; also: nearly all actives have a fitted effect of over 55% in size
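Seeded 400 DT40-hTDP1 cells/well (vehicle DMSO, no 20 nM CPT); pinned compounds; ≥48 hr at 37 °C; CellTiter-Glo luminescence as viability measure.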
HT1080-NT tox = kills 2HG-producing HT-1080-NT fibrosarcoma cells | 360,000 tested, 1.6% active | HT-1080-NT fibrosarcoma viability, CellTiter-Glo ATP luminescence, 48 h | Potency, µM (highest dose often 46.1 µM), hits mostly cytotoxic;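 also: NT is the 2HG producing partner of a matched IDH1 knockdown line; nearly all actives have a fitted effect of over 55% in size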
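Viability of the 2HG-overproducing fibrosarcoma line after 48 hours of compound exposure at 37 degrees C was determined by luminescence with CellTiter-Glo, and concentration-effect curves were then fitted and categorized.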
KB-3-1 cytotox = KB-3-1 parental cell cytotoxicity; KB-3-1 viability, CellTiter-Glo ATP luminescence, 72 h; Potency, µM (series often up to 46.1 µM), most hits filed as cytotoxic; 400,000 tested, 1.4% active; AID 1347075; also: nearly all actives have a fitted effect of over 60% in size
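Cytotoxicity measured as CellTiter-Glo luminescence after 72 h at 37 C. Compound titrations were pinned onto drug-naive KB-3-1 parental adenocarcinoma cells grown in DMEM with 10% FBS, and normalized data fitted to concentration-response curves.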
A number is an active result; – = inactive; ? = inconclusive; · = no result given; ! = a repeat was not active. Hits are enriched below; roughly 19% of the tested compounds scored in any of these assays. Calls follow the shape of the dose curve; as a rule, active = well fitted curve in the direction sought with a large enough effect; inconclusive = small, poorly fitted or top-dose-only effect, or another doubt; inactive = no such curve, though single readings can be large; an effect the other way counts as inactive or inconclusive.

SMILES | KB-V1 cytotox | HT1080 IDH1KD tx | DT40 TDP1 CPT | DT40 TDP1 no CPT | HT1080-NT tox | KB-3-1 cytotox
Cc1ccc(S(=O)(=O)Nc2ccc(C(=O)N3CCOCC3)cc2)cc1 | – | – | – | – | – | –
CCOc1ccccc1NC(=S)N1CCN(c2ccccc2F)CC1 | – | – | ? | 20.6µM | – | –
Cc1ccc2ccc(C(Nc3ccccc3)c3ccc(F)cc3)c(O)c2n1 (configuration not stated) | ? | ? | 9.2µM | 5.8µM | ? | –
Cc1ccc(-n2ncc3c(N4CCCCC4)ncnc32)cc1 | – | · | ? | ? | · | –
Cc1ccc(NC(=O)c2nc[nH]c2C(=O)Nc2ccc(C)cc2)cc1 | – | – | 10µM | 7.3µM | – | –
COc1ccc(-c2ncccc2O)cc1 | – | – | – | – | – | –
Cc1cc(C)cc(NC(=O)CCCSc2nc3ccccc3[nH]2)c1 | – | – | ? | ? | – | –
CC(=O)Nc1nc(-c2cccs2)cs1 | – | – | – | – | – | –
Cc1ccc(C(=O)NC(=S)Nc2ccc(N3CCOCC3)cc2)c(C)c1 | ? | – | – | 23.1µM | – | –
COc1ccc(-n2nc(C(=O)N3CCCC(C)C3)c3c4ccccc4n(C)c3c2=O)cc1Cl (configuration not stated) | · | · | 16µM | – | · | ·
O=C(CN1C(=O)S/C(=C\c2ccc(Cl)cc2)C1=O)NC1C=CS(=O)(=O)C1 (configuration not stated) | – | – | 5.17µM | ? | – | –
CCN(C(=O)c1nn(-c2ccc(OC)c(Cl)c2)c(=O)c2c1c1ccccc1n2C)c1cc(OC)ccc1OC | – | · | ? | 15µM | · | –
Cc1ccc(OCC(=O)Oc2cccc(C)c2C)cc1 | – | – | – | – | – | –
Cc1nn(Cc2c(Cl)cccc2Cl)c(C)c1NC(=O)c1cnn2c(C(F)F)cc(-c3ccccc3)nc12 | – | – | 21µM | ? | – | ?
COc1cccc(NC(=O)C(C)n2c(=O)cc(C(F)(F)F)c3c(C)nn(C)c32)c1 (configuration not stated) | – | · | 16µM | 18µM | · | –
COc1cc(C(=O)NNC2=CC(=O)CC(C)(C)C2)cc(OC)c1OC | – | – | – | – | – | –
O=C1NC[C@@H](CCCCN2CCN(Cc3ccccc3)C(=O)C2=O)N(Cc2ccccc2)C1=O | – | – | – | – | – | –
CCC(C)C(NC(=O)C1CCC(C)CC1)C(=O)Nc1ccc(OC)cc1OC (configuration not stated) | – | – | ? | – | – | –
COc1ccc(-c2csc(NC(C)c3nc4cc(Cl)c(N5CCCCC5)cc4n3CCOCCO)n2)cc1 (configuration not stated) | ? | ? | 13µM | ? | ? | ?
Cn1c(=O)c2c(nc(CN3CCN(c4ccc(F)cc4)CC3)n2Cc2ccccc2F)n(C)c1=O | ? | – | 10.3µM | 8.2µM | – | –
CNS(=O)(=O)c1cn(CC(=O)N2CCN(c3ccc(Cl)cc3)CC2)cc1S(=O)(=O)NC | – | · | 15µM | 13µM | · | –
COCC(=O)N1CCC(Oc2ccc(C(=O)N[C@H](C(=O)OC)C(C)C)cc2)CC1 | – | – | – | – | – | –
COCCCNC(=O)c1oc2c(c1C)-c1nn(Cc3ccccc3Cl)cc1CC2 | · | · | ? | 18.4µM | · | ·
O=C(CS(=O)(=O)c1ccccc1)Nc1ccc(Br)cn1 | 16µM | – | ? | – | – | –
CC(C#N)(CCc1ccccn1)CCc1ccccn1 | ? | – | – | – | – | ?
SMILES | KB-V1 cytotox | HT1080 IDH1KD tx | DT40 TDP1 CPT | DT40 TDP1 no CPT | HT1080-NT tox | KB-3-1 cytotox
CCc1nnc(NC(=O)CSc2nnc(-c3ccncc3)n2C)s1 | – | – | – | – | – | –
COC(=O)c1ccc(Cl)c(NC(=O)CN(c2ccccc2)S(=O)(=O)c2ccc(OC)cc2)c1 | ? | – | ? | 16.4µM | – | –
COC(=O)c1ccc(NC(=O)CN2C(=O)CNC2=O)cc1 | – | – | – | – | – | –
COc1ccccc1NC(=O)c1ccc(Cl)c(S(=O)(=O)NCc2ccco2)c1 | – | – | ? | – | – | –
CCCCCC(=O)N/N=C(\C)c1ccccn1 | 5.17µM | – | 5.8µM | 5.8µM | – | ?
COCCNC(=O)CN(Cc1ccc2c(c1)OCO2)C(=O)CCC(=O)Nc1nccs1 | – | – | 18µM | 18µM | – | –
CCOc1ccccc1NC(=O)c1cccc2ccccc12 | – | – | ? | ? | – | ?
Cc1ccc(S(=O)(=O)N2CCN(C(=S)NCc3ccc4c(c3)OCO4)CC2)cc1 | ? | – | ? | ? | – | ?
CCN1C(=O)c2ccccc2S(=O)(=O)c2ccc(C(=O)NCc3ccccc3OC)cc21 | – | · | ? | ? | · | –
COc1cccc(NS(=O)(=O)c2ccc(-n3cccn3)cc2)c1 | – | – | ? | 5.8µM | – | –
COc1cc(-c2noc(C)c2C#CCO)cc(OC)c1OC | ? | – | ? | 13µM! | – | –
CCOC(=O)c1[nH]c2c(c1Cc1ccccc1)C(=O)CC(c1ccc(C(C)(C)C)cc1)C2 (configuration not stated) | – | · | ? | ? | · | –
CCc1ccc(S(=O)(=O)c2cn(CC)c3cc(N4CCCCC4)c(F)cc3c2=O)cc1 | – | · | ? | ? | · | –
Cc1ccc([N+](=O)[O-])c(Oc2ncnc3c2oc2ccccc23)c1 | – | · | ? | ? | · | –
CN(C)S(=O)(=O)c1ccc2c(c1)/C(=C/c1cc3c([nH]1)CCCC3)C(=O)N2 | ? | – | 4.6µM | 3.3µM | – | –
COc1cccc(C#Cc2ccc3c(c2)O[C@@H](CN(C)C(=O)c2ccccn2)[C@@H](C)CN([C@H](C)CO)S3(=O)=O)c1 | – | – | ? | ? | – | –
COc1cc(C2C(C#N)=C(N)OC3=C2C(=O)CC(C)(C)C3)cc([N+](=O)[O-])c1O (configuration not stated) | – | – | – | – | – | –
CCOC(=O)c1[nH]c(C)c(C(=O)Nc2cc(OC)ccc2OC)c1C | 0.5µM | 0.56µM | 0.79µM | 0.56µM | 0.63µM | 1.3µM
COc1ccc(NC(=O)c2c(NCc3ccc(C)o3)sc3c2CCC(C)C3)cc1 (configuration not stated) | – | · | 23µM | 9.2µM | · | –
O=C(NNC(=S)NC(=O)c1ccco1)c1ccc(F)cc1 | – | ? | ? | ? | – | –
